In PubChem BioAssay AID504941 (Broad Institute, 2011):
Screen size: about 1,200 compounds; about 170 (14%) were called active. The rule behind the calls is not given here. The list is a sample of the results. Measured potencies and affinities stand elsewhere.

Assay: twin-arginine translocation blockade, bacterial reporter – cherry-pick, set 2, plate reader, dose response (AID 504941)
Settings: E. coli Tat transport reporter; series mostly up to 38 µM; activity change, negative = inhibition: at the top concentration

| SMILES | activity change, negative = inhibition |
| --- | --- |
| O=C(CSc1ncnc2c1nnn2Cc1ccccc1F)NCC1CCCO1 (stereo unspecified) | -22.2% (inactive) |
| O=C(CSc1cn(CCNC(=O)c2c(F)cccc2F)c2ccccc12)NCC1CCCO1 (stereo unspecified) | -4.72% (inactive) |
| Cc1ccccc1OCC(=O)Nc1ccc(S(=O)(=O)Nc2onc(C)c2C)cc1 | 14.2% (inactive) |
| O=C(/C=C/Nc1ccccc1Br)c1ccccn1 | -9.87% (inactive) |
| CC1(C)CC(NC(=O)c2ccc(-c3ccc([N+](=O)[O-])cc3)o2)CC(C)(C)N1 | -19.5% (inactive) |
| Cc1ccc(NC(=S)NC(=O)c2ccc(F)cc2)cc1S(=O)(=O)Nc1ccccc1Cl | -2.37% (inactive) |
| C[C@H]1CN([C@@H](C)CO)C(=O)c2cccc(NS(=O)(=O)c3ccc(F)cc3)c2O[C@H]1CN(C)Cc1ccc(Cl)c(Cl)c1 | 35.5% (inactive) |
| COC(C(=O)Nc1ccnn1C1CCN(C(=O)c2ccc(C=O)cc2)CC1)c1ccccc1 (stereo unspecified) | -9.7% (inactive) |
| Cc1ccc(NC(=O)c2cccs2)cc1S(=O)(=O)Nc1cccc(Cl)c1 | 22% (inactive) |
| Cc1ccccc1-n1c(SCC(=O)N2CCOCC2)nc(O)c(Cc2ccccc2)c1=O | -5.11% (inactive) |
| COCCn1c(=NC(=O)c2ccc3c(c2)OCCO3)sc2cc(S(N)(=O)=O)ccc21 | -9.51% (inactive) |
| CN1CCc2c(sc3nc(SCC(=O)N4CCOCC4)nc(N)c23)C1 | -3.11% (inactive) |
| COC(=O)C1(S(=O)(=O)C2(C(=O)OC)CCCC2)CCCC1 | -3.26% (inactive) |
| Cc1ccc(NCc2nnc3n2CCCCC3)c(C)c1 | 20.5% (inactive) |
| O=c1cc(O)nc[nH]1 | -1.49% (inactive) |
| CC1(C)CC(=O)C/C(=N\NC(=O)CCc2ccc(S(=O)(=O)N3CCOCC3)cc2)C1 | 0.359% (inactive) |
| COc1cccc(COC(=O)C2CC(=O)N(Cc3ccco3)C2)c1OC (stereo unspecified) | -18.3% (inactive) |
| CCc1ccc2c(CSc3nnnn3C)cc(=O)oc2c1 | 1.88% (inactive) |
| O=c1[nH]c(N2CCCCC2)nc2c1CCCC2 | 22.6% (inactive) |
| S=c1nc(-c2ccccc2Br)[nH][nH]1 | 3.19% (inactive) |
| CCOC(=O)N1CCN(c2ccc(C(=O)CC)cc2F)CC1 | -16.3% (inactive) |
| CN(C)c1nc(SCC#N)nc(N2CCOCC2)n1 | -12.4% (inactive) |
| CCCC(=O)NC1=C(C#N)C2(CCCC2)Cc2ccccc21 | 21.4% (inactive) |
| c1ccc(CC2=NCCN2)cc1 | 27.8% (inactive) |

| SMILES | activity change, negative = inhibition |
| --- | --- |
| O=C(Nc1cccc(NC(=O)c2ccco2)c1)c1ccccc1 | -7.6% (inactive) |
| O=S(=O)(/N=C(/Nc1ccccc1)c1ccccc1)c1cccs1 | 16% (inactive) |
| N#Cc1ccccc1CSc1ccccn1 | -4.99% (inactive) |
| O=C1CCCN1Cc1ccccc1 | 3.9% (inactive) |
| COc1ccc(Cl)cc1S(=O)(=O)Nc1noc2ccccc12 | -10.8% (inactive) |
| Nc1ccccc1C(=O)NCC1(c2ccccc2)CCCC1 | -13.6% (inactive) |
| Cc1ccccc1Nc1nnc(C)c(=O)[nH]1 | -11.2% (inactive) |
| Cc1ccc(C(=O)N2CCCC(CCC(=O)NCc3ccc(F)c(F)c3)C2)cn1 (stereo unspecified) | -11.3% (inactive) |
| CCCc1cc(=O)oc2cc(OCC(=O)N(C)C)c(Cl)cc12 | 13.6% (inactive) |
| C#CCNC(=O)C1=C[C@H](c2csc3ccccc23)[C@@H](CCCO)[C@H](OCC)O1 | 3.86% (inactive) |
| COc1cc(OC)cc(C(=O)N(CN2CCCC2=O)c2ccccc2OC)c1 | -1.04% (inactive) |
| CCOCCCNC(=S)NCCNc1nc2ccc(C)cc2cc1C#N | -5.46% (inactive) |
| Cc1ccsc1C1C(C#N)=C(N)OC2=C1C(=O)CC(C)C2 (stereo unspecified) | 11.4% (inactive) |
| CC(=O)N(Cc1ccc(F)cc1)c1cccc(C)c1C | -14.8% (inactive) |
| Cc1ccc(NC(=O)C(c2ccc(Cl)cc2)N2CCCCC2)cc1 (stereo unspecified) | -1.59% (inactive) |
| Cc1cc(C(=O)N2CCN(c3ccccc3)CC2)no1 | 3.1% (inactive) |
| Cc1cc(C)n2nc(SC(C)C(=O)N3CC(C)OC(C)C3)nc2n1 (stereo unspecified) | -4.69% (inactive) |
| CC1=C(C#N)C(c2cn(-c3ccccc3)nc2-c2cccs2)C(C#N)=C(C)N1 | 24.9% (inactive) |
| Cc1nc2ncnn2c(C)c1CCC(=O)N1CCCCC1 | 4.61% (inactive) |
| CCNC(=O)OCC12CC3CC(CC(C3)C1)C2 | 2.46% (inactive) |
| CCOc1ccccc1NC(=O)NCc1ccc2c(c1)OCO2 | 21.1% (inactive) |
| O=C1CN(C(=O)COC(=O)c2cc(S(=O)(=O)N3CCOCC3)ccc2Cl)c2ccccc2N1 | 15.5% (inactive) |
| Cc1ccc(-c2n[nH]c3c2C(c2ccccc2)N(c2ccc(C(=O)O)cc2)C3=O)cc1 (stereo unspecified) | -5.26% (inactive) |
| COc1ccc(CN2CCN(C(=O)C3CCC(CNS(=O)(=O)c4ccccc4)CC3)CC2)c(OC)c1OC (stereo unspecified) | 6.45% (inactive) |

| SMILES | activity change, negative = inhibition |
| --- | --- |
| Cc1nn(-c2ccccc2)c2nc3c(cc12)C(=O)CCC3 | 16.6% (inactive) |
| COc1ccc(-n2c(Cc3cccn3C)nnc2SCC(=O)Nc2ccc(C(C)=O)cc2)cc1 | 17.2% (inactive) |
| CC(=O)c1ccc(NC(=O)CSc2nc(N3CCOCC3)nc(N3CCOCC3)n2)cc1 | -10.8% (inactive) |
| Cc1ccc(-c2nc3ccccc3s2)cc1NC(=S)NC(=O)c1cccc2ccccc12 | 9.11% (inactive) |
| COc1ccc(-c2nc3ccccc3o2)cc1NC(=O)c1ccc(Br)o1 | 9.12% (inactive) |
| Cc1cc(NC(=O)C2CC2)ccc1NC(=O)c1cccs1 | 2.3% (inactive) |
| CC1=NN(c2ccccc2)C(=O)C1c1ccccc1 (stereo unspecified) | 23.5% (inactive) |
| O=C(NCCOC(=O)c1cccs1)c1cccnc1 | -2.94% (inactive) |
| CCOC(=O)CNC(=O)c1ccccc1 | 4.19% (inactive) |
| CCOC(=O)CNS(=O)(=O)Cc1ccccc1 | 7.82% (inactive) |
| Cc1cc2ncn(CCOc3ccccc3)c2cc1C | -9.86% (inactive) |
| COc1ccc(/C=C(/NC(=O)c2cccc([N+](=O)[O-])c2)C(=O)O)cc1OC | 2.13% (inactive) |
| CC(C)(C)OC(=O)N(CCc1ccccc1)Cc1cccc(OCc2cccc(NC(=O)/C=C/c3ccccc3)c2)c1 | 23.8% (inactive) |
| O=C(Nc1cccnc1Cl)c1noc2c1CCc1ccccc1-2 | -13.1% (inactive) |
| Cc1ccc(CN(C(=O)c2sc3ccccc3c2Cl)C2CCS(=O)(=O)C2)cc1 (stereo unspecified) | 5.46% (inactive) |
| COc1ccccc1-n1nc(C(=O)Nc2ccc3c(c2)OCO3)c2ccccc2c1=O | 26.9% (inactive) |
| C=CCNC(=O)c1ccccc1NC(=O)Nc1ccccc1 | 9.76% (inactive) |
| COCCN(C(=S)Nc1c(C)cc(C)cc1C)C(C)c1cccnc1 (stereo unspecified) | 6.68% (inactive) |
| CCOCCCNC(=O)c1ccc(Cn2c(=S)[nH]c3c([nH]c4ccc(OC)cc43)c2=O)cc1 | 25.4% (inactive) |
| CCOC(=O)Cc1c[nH]c2ccc([N+](=O)[O-])cc12 | 2.39% (inactive) |
| O=C(/C=C/c1ccccc1)Nc1cc(S(=O)(=O)N2CCOCC2)ccc1N1CCCC1 | 12.8% (inactive) |
| COc1ccc(N=C2SC(C(=O)O)CC(=O)N2Cc2ccc(OC)c(OC)c2)cc1 (stereo unspecified) | 2.87% (inactive) |
| CNC(=O)C1CCN(S(=O)(=O)c2c(C)noc2/C=C/c2cccc(OC)c2)CC1 | 22.2% (inactive) |
